# Screens (PubChem BioAssay)
# A selection: hits, their analogues and other compounds. The true share with any hit is near 4.7%.
# TRHR PAM = qHTS for Small Molecule Agonists and Allosteric Enhancers of Human TRH Receptor: Primary Screen for Enhancers. actives 0.66% (n = 360,000). Thyrotropin-releasing hormone receptor (Homo sapiens), P34981. enhancement, % at 2 µM. TRHR cells, fluo-8 calcium fluorescence, EC20 TRH enhancement; in the data active means enhancement above about 30%; further: 0% is about no effect
#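 Enhancer read-out: after compound pinning and an initial kinetic agonist-mode read, an EC20 of TRH (10 nM final) was injected and fluo-8 calcium signal (Ex 480/Em 530) followed at 1 s/cycle for 100 cycles in TRHR-expressing cells.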
# TRHR agonist = qHTS for Small Molecule Agonists and Allosteric Enhancers of Human TRH Receptor: Primary Screen for Agonists | Thyrotropin-releasing hormone receptor (Homo sapiens), P34981 | TRHR cells, calcium flux fluo-8, FDSS agonist mode | actives 0.18% (n = 360,000) | AID 493084, 2011 | activation, % at 2 µM; further: 0% is about no effect
#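 Fluo-8-loaded TRHR cells; 10 s baseline, compound added, kinetic Ca2+ fluorescence read 1/s, agonist mode.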
# D1 antagonist = Antagonist of Human D 1 Dopamine Receptor: qHTS; HEK293 TREx D1 cells, calcium flux, dopamine EC80; stronger effect = lower value; actives 3.2% (n = 360,000); activity change, negative = inhibition, % at 10 µM; in the data active means activity change below about -30%; further: on the % scale 0 is the no-effect control and ±100 the full control effect
# Target sequence (P21728 whole entry, looked up): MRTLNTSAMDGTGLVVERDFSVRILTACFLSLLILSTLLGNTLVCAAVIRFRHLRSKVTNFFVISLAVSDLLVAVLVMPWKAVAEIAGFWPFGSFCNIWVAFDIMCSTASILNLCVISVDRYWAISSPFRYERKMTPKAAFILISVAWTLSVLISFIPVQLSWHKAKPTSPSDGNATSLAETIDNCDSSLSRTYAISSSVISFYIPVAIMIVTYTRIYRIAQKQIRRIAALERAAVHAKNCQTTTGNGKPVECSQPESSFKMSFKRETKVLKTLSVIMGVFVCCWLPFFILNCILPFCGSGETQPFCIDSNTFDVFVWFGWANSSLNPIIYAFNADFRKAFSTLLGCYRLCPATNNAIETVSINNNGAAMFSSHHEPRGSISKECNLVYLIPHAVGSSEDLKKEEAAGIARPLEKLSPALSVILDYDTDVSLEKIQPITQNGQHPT
#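 Tetracycline-induced HEK293 Trex D1 cells, force-coupled to calcium, dye-loaded; compounds added and read 180 s, then EC80 dopamine added and calcium flux tracked kinetically another 180 s.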
# D1 ag = Allosteric Agonists of the Human D1 Dopamine Receptor: qHTS | D(1A) dopamine receptor (Homo sapiens), P21728 | HEK293 T-REx D1 cells, calcium flux, agonist mode | activation, % at 2 µM | actives 1% (n = 360,000); further: 0% is about no effect
#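 Tetracycline-induced HEK293 TREx D1 cells, force-coupled to calcium signalling, were dye-loaded with a no-wash calcium kit. Compound was pin-added after a 10 s baseline. Fluorescence was read kinetically at 1 cycle/s for 180 s, with calcium rises flagged as agonism.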
# D1 PAM = Potentiators of Human D1 Dopamine Receptor: qHTS | AID 504651, 2011 | HEK293 TREx D1 cells, calcium flux, dopamine EC20 potentiation | actives 0.036% (n = 360,000) | potentiation, % at 10 µM | D(1A) dopamine receptor (Homo sapiens), P21728; in the data active means potentiation above about 30%; further: 0% is about no effect
# * marks the source's active call; other numbers are inactive results; · = no result given; ! = not active in a repeat. Unless noted, no stated cut-off is given here; in the data, active means activation above about 30%; inactive means the rest.
SMILES,TRHR PAM,TRHR agonist,D1 antagonist,D1 ag,D1 PAM
O=C(Cc1ccc2c(c1)OCCO2)N1CCN(S(=O)(=O)c2cccc(Cl)c2Cl)CC1,-0.3,0.9,-27.8,12.7,-5.6
CCOc1ccc(CNC(=O)c2cnc3c(C)cccn3c2=O)cc1,-0.5,-0.3,-24.3,1.0,0.3
Cc1ccc(N2CCN(Cc3nnc(-c4ccc5c(c4)OCO5)o3)CC2)c(C)c1,-1.9,0.0,-30.1*,2.8,0.0
Cc1ccc(NC(=O)CSc2nc3ccc(Br)cc3[nH]2)c(C)c1,5.0,1.6,-2.6,-1.0,-1.8
CCOc1ccc(N2CC(c3nc4ccccc4n3Cc3cccc(Cl)c3)CC2=O)cc1 (stereo unspecified),-0.3,0.5,-33.6*,2.7,1.3
Cc1ccccc1Nc1nc2ccccc2s1,8.9,0.1,12.1,37.2*,-7.8
O=C(NCc1ccccc1)N1CCN(c2ccccc2)CC1,2.3,0.4,-15.3,13.7,-8.2
Cc1nn(C(=O)c2cccc(F)c2)c(C)c1S(=O)(=O)N1CCCCCC1,12.6,0.0,-2.4,2.0,-1.4
Cc1ccc(Cl)cc1NC(=O)C1C2CCC(O2)C1C(=O)O (stereo unspecified),-2.2,0.2,-35.3*,-1.3,-1.2
Cc1ccc(S(=O)(=O)N(Cc2ccccc2)Cc2ccco2)cc1,-1.4,3.2,-30.7*,10.7,-9.3
Cc1csc2nc(COC(=O)COc3ccccc3F)cc(=O)n12,3.1,0.1,-46.4*,5.0,-4.0
COC(=O)c1sc(-c2ccc(C(C)(C)C)cc2)cc1NC(=O)COCC(=O)O,-24.3,0.9,-39.3*,58.4*,-3.9
COC(=O)C(NC(=O)CCc1c(C)nc2c(-c3ccccc3)c(C)nn2c1C)C(C)C (stereo unspecified),11.6,0.1,-3.1,2.0,-4.9
COc1cc(OC)cc(C(=O)Nc2ccc(C(=O)c3ccncc3)cc2)c1,1.0,-0.2,-38.3*,5.0,-2.0
O=C(Nc1nccs1)c1ccc2c(c1)C(=O)N(Cc1cccnc1)C2=O,4.4,0.0,-5.2,4.9,-0.7
Cc1cc(C)cc(NC(=O)Cn2c(=O)n(Cc3ccc4c(c3)OCO4)c(=O)c3oc4ccccc4c32)c1,-2.5,0.2,0.9,1.1,-3.5
Cc1cc(C)cc(NC(=O)CN2C(=O)c3ccccc3Sc3ccc(C(=O)N4CCCC4)cc32)c1,32.7*,-0.3,11.0,2.5,1.2
COC(=O)c1ccccc1NS(=O)(=O)c1ccc2c(c1)oc(=O)n2C,2.4,-0.1,5.0,2.6,-22.2
CC(=O)c1ccc(N2CCN(C(=O)Nc3ccc(C)cc3)CC2)cc1,8.3,-1.0,-40.4*!,7.4,-1.9
O=C(Nc1ccc(C(=O)OCc2cc(=O)n3ccsc3n2)cc1)c1cccc(F)c1,2.0,0.0,8.3,-0.5,0.9
N#Cc1cc([N+](=O)[O-])ccc1N1CCN(c2ccccc2O)CC1,-3.6,0.8,-30.2*,24.0,-13.0
Cc1ccc(NC(=O)N2CC3CCCN3c3ccccc32)cc1Cl (stereo unspecified),-8.5,0.4,-1.3,1.9,-3.5
C=CCOC(=O)C1=C(C)NC(SCC(N)=O)=C(C#N)C1c1cccs1 (stereo unspecified),-0.2,-0.3,-45.3*,-1.1,-3.8
COc1ccc2c(CNCCc3cccs3)c(C(=O)O)n(Cc3ccccc3C)c2c1,-3.5,-0.6,20.9,4.4,-0.6
CCn1cc(C(=O)NCc2ccc(F)cc2)c(=O)c2cc(S(=O)(=O)N(C)C)ccc21,-2.0,-0.3,7.6,-1.8,3.8
SMILES,TRHR PAM,TRHR agonist,D1 antagonist,D1 ag,D1 PAM
CC1=C(C(=O)Nc2cccnc2)C(c2ccc(F)cc2)n2nc(SCc3ccccc3)nc2N1 (stereo unspecified),2.9,0.5,-6.5,2.9,3.2
CN1CCC(Oc2ccccc2Sc2ccc(C(F)(F)F)cc2)CC1,3.9,12.9,-58.3*,52.4*,-6.3
O=C(C1CCN(c2ncnc3c2nc2n3CCCCC2)CC1)N1CCN(c2cccc(Cl)c2)CC1,6.0,-0.9,-30.6*!,7.5,-2.5
O=C(CSc1nnc(COc2ccc(Cl)cc2)o1)N1CCCCC1,7.6,-0.2,-31.5*,16.2,-6.3
CCc1cccc(NC(=O)CCN2C(=O)c3ccccc3Sc3ncccc32)c1,1.3,0.5,5.1,4.3,2.8
CSc1nccc(Oc2cccc(C#N)c2)n1,0.0,-1.0,-33.0*,1.9,-10.2
Oc1ccccc1C1C=C(c2ccc3c(c2)OCO3)NC(c2cccc(F)c2)N1 (stereo unspecified),11.3,0.1,0.6,8.5,2.4
Cc1c(C(=O)N2CCCC2)sc(NC(=O)c2ccc(Cl)cc2)c1C#N,-27.2,0.5,-64.2*,-0.2,-8.4
O=[N+]([O-])c1cc(Cl)cc(/C=N/Nc2nc3ccccc3s2)c1O,-11.1,-1.0,-49.5*,-1.2,-7.8
O=C1CN(S(=O)(=O)c2c(F)cccc2F)CCN1S(=O)(=O)c1ccc2c(c1)OCCO2,5.2,0.1,1.7,0.0,4.0
Cc1cc(C)n(CC(=O)NNC(=O)CCCOc2ccc(Cl)c(C)c2)n1,-0.2,0.0,12.0,7.4,0.5
CCNc1oc(/C=C/c2ccc(OCC)cc2)nc1C#N,-1.9,-0.2,-22.0,0.0,-4.0
CCOc1ccc(N2CC(c3nc4ccccc4n3CCOc3ccccc3)CC2=O)cc1 (stereo unspecified),0.0,0.6,2.1,2.1,0.3
CCCCCCOc1ccc(N2C(=O)CC(SCCN)C2=O)cc1 (stereo unspecified),6.4,1.2,-16.2,64.3*,-8.2
CN(C(=O)CSc1nnc(COc2ccccc2)o1)c1ccccc1,-1.4,-0.3,-0.4,-0.4,0.1
O=C(Cn1cnc2c(oc3ccccc32)c1=O)Nc1ccc(F)cc1F,-0.2,0.8,-13.6,8.2,-2.0
C/C(=N\OCC(=O)OCC(=O)Nc1cc(S(C)(=O)=O)ccc1Cl)c1ccc2c(c1)OCO2,-7.5,-0.9,-14.4,5.1,-0.5
C=CCc1ccc(OCC(O)CN2CCCCC2)c(OC)c1 (stereo unspecified),-0.2,-0.1,-6.0,2.1,-6.6
Cc1csc2nc(COc3ccc(NC(=O)COc4ccccc4F)cc3)cc(=O)n12,11.9,-0.2,-19.1,6.4,-2.8
O=C(NCCN1CCN(c2ccccc2F)CC1)C1CCCN(S(=O)(=O)c2cnc[nH]2)C1 (stereo unspecified),10.0,-0.5,-45.3*,5.1,·
CCOCCCNC(=O)C1CCN(Cc2ccc(OCc3ccccc3)c(OC)c2)CC1,12.0,0.1,4.4,5.0,1.5
O=C(NC1=NCCS1)c1cc(-c2ccc(F)cc2)nc2ccccc12,10.2,1.5,-36.7*,-1.3,-4.2
Cc1ccc(NC(=O)N2CCC(c3nc4c(nnn4Cc4cccc(Cl)c4)c(=O)[nH]3)CC2)cc1,2.4,1.0,-46.8*,3.8,-8.4
